In the library only some 2.6% were active in any assay of this set; here they are far more common.
Cruzain noTriton = qHTS Assay for Promiscuous and Specific Inhibitors of Cruzain (without detergent); actives 2.3% (n = 200,000); Cruzipain (Trypanosoma cruzi), P25779; Potency, µM, actives largely listed as inhibitors; purified cruzain, Z-FR-AMC fluorescence, no detergent; note: nearly all actives have a fitted effect of over 40% in size
Target sequence (P25779 123-467 limits assumed): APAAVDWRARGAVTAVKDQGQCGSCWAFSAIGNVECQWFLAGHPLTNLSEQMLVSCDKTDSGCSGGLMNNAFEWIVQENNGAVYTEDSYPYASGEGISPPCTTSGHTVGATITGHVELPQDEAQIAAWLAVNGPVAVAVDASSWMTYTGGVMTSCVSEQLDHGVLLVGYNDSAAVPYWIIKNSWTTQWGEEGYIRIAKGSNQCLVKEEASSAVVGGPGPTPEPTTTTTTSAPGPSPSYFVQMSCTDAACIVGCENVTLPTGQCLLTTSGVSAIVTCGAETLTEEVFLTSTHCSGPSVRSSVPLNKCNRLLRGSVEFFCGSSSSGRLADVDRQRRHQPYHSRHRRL
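Detergent-free condition (0.00005% Triton X-100) in acetate buffer pH 5.5 with DTT. 1.5 nM enzyme and compound were pre-mixed 15 min, then 2 uM Z-FR-AMC substrate added; reaction progress from fluorescence change between first and third reads (60 s).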
Cruzain inh Det = qHTS Assay for Promiscuous and Specific Inhibitors of Cruzain (with detergent). Potency, µM, most hits filed as inhibitors. actives 0.43% (n = 200,000). purified cruzain, Z-FR-AMC fluorescence, 0.01% Triton. Cruzipain (Trypanosoma cruzi), P25779; note: nearly all actives have a fitted effect of over 40% in size
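Detergent-containing run (0.01% Triton X-100) in acetate buffer pH 5.5 with 5 mM DTT: enzyme at 1.5 nM final, 15 min compound preincubation at room temperature, then 2 uM Z-FR-AMC substrate. Activity taken as 60 s fluorescence increase at 360/450 nm.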
Of the large screens only hits and unclear results are named; the others gave an inactive call. Calls come from the whole dose curve; as a rule, active = well fitted curve in the direction sought with a large enough effect; inconclusive = small, poorly fitted or top-dose-only effect, or another doubt; inactive = no such curve, though single readings can be large; an effect the other way counts as inactive or inconclusive.

Cc1cc(C)cc(NC(=O)CCn2cnc3ccccc3c2=O)c1	none
Cc1ccccc1NC1=C/C(=N\S(=O)(=O)c2cccs2)c2ccccc2C1=O	Cruzain noTriton inconclusive
CCOC(=O)c1ccc(Nc2c(-c3cccc(O)c3)nc3nc[nH]n23)cc1	none
CCCn1c(=N)c(C(=O)NCC2CCCO2)cc2c(=O)n3cccc(C)c3nc21 (stereo not drawn)	Cruzain noTriton inconclusive, Cruzain inh Det 31.6µM
COc1cc(C2c3cc4c(cc3C(OC3OC5COC(C)O[C@@H]5C(O)C3O)C3COC(=O)C23)OCO4)cc(OC)c1O (stereo partly drawn)	none
Cc1ccccc1Nc1nc(-c2sc(NC(=O)c3ccccc3)nc2C)cs1	Cruzain noTriton 13µM
Cc1ccc(OCCn2c(CCNC(=O)C(C)C)nc3ccccc32)cc1	none
CCOC(=O)COc1cccc2c(=O)n(CC(=O)NCc3ccc4c(c3)OCO4)ccc12	none
CCOc1ccccc1NC(=O)CSc1c(C)cnc2c1c(=O)n(C)c(=O)n2C	none
Cn1c(=O)c2[nH]c(/N=N\N3CCN(CCO)CC3)nc2n(C)c1=O	none
Cc1cccc(CNc2nc(-c3ccccc3CN(C)C)nc3ccccc23)c1	none
O=C(COC(=O)/C=C/c1cccc(C(F)(F)F)c1)Nc1cccc2ccccc12	Cruzain noTriton inconclusive
COc1ccc(-n2c(CNc3ccc(C)cc3)nnc2SCC(=O)Nc2nc(-c3ccccc3)cs2)cc1	Cruzain noTriton 6.31µM
O=C(NCCc1ccc(Cl)cc1)c1ccc2c(c1)N(Cc1ccccc1)C(=O)CS2	Cruzain noTriton 32µM
COc1ccc(NC(=O)CSc2oc(-c3cccs3)nc2S(=O)(=O)c2ccc(Br)cc2)c(OC)c1	none
O=C(NCCc1ccccc1)c1ccc2nc(-c3ccco3)c(-c3ccco3)nc2c1	Cruzain noTriton inconclusive, Cruzain inh Det 16µM
C(=C\c1nc(-c2ccccc2)oc1Nc1ccc2ccccc2c1)/c1ccccc1	Cruzain noTriton 25.1µM
COc1cc(NC(=O)C2Cc3ccccc3N2C(=O)c2ccccc2)cc(OC)c1 (stereo not drawn)	none
O=C(NCCc1ccc(Cl)cc1)c1ccc2c(c1)N(Cc1ccc(Cl)cc1)C(=O)CS2	Cruzain noTriton inconclusive
Cc1nc2cc(C(=O)OCC(=O)Nc3cccc(Cl)c3)ccc2n1-c1ccccc1	Cruzain noTriton 25.1µM
Cc1cc(C(=O)COC(=O)CC2Sc3ccccc3NC2=O)c(C)n1-c1ccc(Br)cc1 (stereo not drawn)	Cruzain noTriton 4µM
O=C(NC(=S)Nc1ccccc1N1CCOCC1)c1ccco1	none
COc1ccccc1C(=O)Nc1ccc(S(=O)(=O)Nc2nc(C)cc(C)n2)cc1	none
CCOc1ccc(NC(=O)CCS(=O)(=O)c2cccc3nonc23)cc1	none
Oc1ccc(Br)cc1-c1cc(-c2ccc(Cl)cc2)n[nH]1	Cruzain noTriton 32µM
COc1ccc(C(=O)Nc2nc(-c3ccc([N+](=O)[O-])cc3)c(-c3ccc(OC)cc3)s2)cc1	Cruzain noTriton 10µM
Oc1oc(-c2ccccc2)nc1C=Nc1ccccc1	none
CCn1ccc2cc(S(=O)(=O)N3CCC(C(=O)NCc4ccc(OC)cc4)CC3)ccc21	none
C=CCSc1nnc(NC(=O)CSc2nc3ccccc3o2)s1	Cruzain noTriton 16µM
COc1ccc(C(=O)NC(=S)Nc2ccccc2N2CCOCC2)cc1Br	Cruzain noTriton inconclusive
C=CCn1c(=N)c(C#N)cc2c(=O)n3ccccc3nc21	Cruzain noTriton inconclusive, Cruzain inh Det 28µM
COc1ccc(NC(=O)CCc2nnc3n(C)c(=O)c4sccc4n23)cc1Cl	none
O=C1/C(=C/c2ccc(N3CCCC3)cc2)NC(=S)N1C1CC1	none
Cc1ccc(C)c(NC(=S)NC(NC(=O)Cc2cccc3ccccc23)C(Cl)(Cl)Cl)c1 (stereo not drawn)	Cruzain noTriton 7.9µM
CC1CCCCN1S(=O)(=O)c1cc2c(=O)nc3ccccn3c2cc1Cl (stereo not drawn)	none
CN(C)S(=O)(=O)c1ccc(C(=O)Nc2nnc(Cc3ccccc3)s2)cc1	none
CC(=O)Nc1nonc1-c1nnc(SCc2ccc(Cl)cc2)n1C	none
COc1ccc(/C=C(/CC(=O)NCc2ccc(Cl)cc2)c2nc3ccccc3s2)cc1	Cruzain noTriton 31.6µM
CCCS(=O)(=O)c1nc(S(=O)(=O)c2ccc(C)cc2)c(N(C)Cc2ccccc2)s1	none
Cc1cccn2c(=O)c3cc(C(=O)NCC4CCCO4)c(=N)n(CCN4CCOCC4)c3nc12 (stereo not drawn)	none
Cc1ccc(OCC(=O)Nc2ccc(OCc3cc(=O)n4ccsc4n3)cc2)cc1C	none
CC(=O)Nc1ccc(NC(=O)c2ccc(COc3ccc4c(C)cc(=O)oc4c3)cc2)cc1	none
NCC(O)CC(=O)O (stereo not drawn)	none
N#C[C@H]1[C@H](c2ccccc2)[C@](C#N)(C(=O)c2ccccc2)[C@@H]2C=Cc3ccccc3N21	Cruzain noTriton 25µM
Cn1nnnc1SCCCNCc1cccc(OCc2ccccc2)c1	none
CCc1ccc(Sc2cc(C(=O)NCc3ccccc3OC)c3ccccc3n2)cc1	none
O=C(NCc1ccccc1Cl)c1cc2c(s1)-c1ccccc1SC2	Cruzain noTriton 25.1µM
O=c1cc(N2CCN(c3ccc(F)cc3)CC2)[nH]c(=O)n1-c1ccc(Br)cc1	none
N/C(=N/O)c1nc(N2CCCC2)nc(N(c2ccccc2)c2ccccc2)n1	none
COc1ccc(C(=O)/C=C/c2cn(CC(O)CN3CCc4ccccc43)c3ccccc23)cc1 (stereo not drawn)	Cruzain noTriton 6.31µM
Cc1nc2cc(-c3ccc(Cl)cc3)nn2c(C)c1CCC(=O)N1CCN(c2ccccc2)CC1	none
CCOC(=O)CNS(=O)(=O)c1ccc(C)cc1	none
COc1ccc2c(c1-c1c3c(cc(Br)c1OC)CCCC3)CCCC2	none
Cc1ccc(C)c(NC(c2ccccc2)c2nnc(-c3ccccc3F)o2)c1 (stereo not drawn)	none
Cc1cc(C(=O)COC(=O)CNC(=O)c2ccc(Cl)c(Cl)c2)c(C)n1Cc1ccco1	Cruzain inh Det 10µM
COc1ccc(Cl)cc1NC(=O)c1cn(C2CCCCC2)c(=O)c2c1c1ccccc1n2C	Cruzain noTriton 10µM
NC(=O)c1cc(S(=O)(=O)NCC2CCC(C(=O)Nc3ccc(Cl)cc3)CC2)cs1 (stereo not drawn)	none
